Only some compounds are listed: those with a hit (about 4.1% of all), similar ones and a draw of the others.
ssDAF-12 act: activators of S. stercoralis DAF-12 nuclear receptor; HEK293 ssDAF-12/GRIP1 lit1-tk-luc reporter, luminescence; % of 3 µM dafachronic acid response; AID 652126; activation, % at 6.8 µM; actives 1% (n = 370,000);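 active means activation above the mean over all tested compounds plus 3 SD, cut at about 0.9% in these data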;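 further: 0% = DMSO-only wells and 100% = 3 µM delta7-dafachronic acid wells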
DAX1 inh-1: inhibitors of DAX1 repression of SF-1 activated StAR promoter. HEK293T StAR-luciferase reporter, SF-1/DAX-1 repression relief. inhibition, % at 6.8 µM. actives 1.1% (n = 370,000). AID 652010;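 active means inhibition above the mean over all tested compounds plus 3 SD, cut at about 3.6% in these data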;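 further: 0% = DAX-1 cells with DMSO and 100% = cells lacking DAX-1 with DMSO; higher inhibition means more luminescence from relief of DAX-1 repression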
DAX1 inh-2: inhibitors of human orphan nuclear receptor DAX1 (NR0B1) | HEK293 Gal4-DAX1 luciferase reporter, luminescence | inhibition, % at 6.75 µM | actives 0.99% (n = 340,000) | P51843 | AID 504766;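 active means inhibition above the mean over all tested compounds plus 3 SD, cut at about 4.2% in these data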;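 further: 0% = DAX1-transfected cells with DMSO and 100% = empty-vector control cells with DMSO; inhibition shows as a rise in luminescence from relieved DAX1 repression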
Target sequence (P51843 207-470 limits assumed): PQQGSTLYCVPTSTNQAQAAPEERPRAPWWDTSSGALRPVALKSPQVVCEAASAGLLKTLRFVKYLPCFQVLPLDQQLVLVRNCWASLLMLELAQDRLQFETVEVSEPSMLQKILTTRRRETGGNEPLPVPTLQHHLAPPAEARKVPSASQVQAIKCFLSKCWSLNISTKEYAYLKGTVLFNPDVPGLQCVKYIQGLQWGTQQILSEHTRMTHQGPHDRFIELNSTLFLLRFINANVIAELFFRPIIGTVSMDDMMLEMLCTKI
hcDAF-12 act: H. contortus DAF-12 activation, primary screen. HEK293 hcDAF-12 lit1-tk-luc reporter, luminescence; 0% DMSO, 100% Δ7-dafachronic acid. activation, % at 6.8 µM. actives 1.4% (n = 370,000). AID 652067;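 active means activation above the mean of all tested compounds plus 3 SD, cut at about 5.5% in these data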;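 further: 100% = response to 3 µM Δ7-dafachronic acid high control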
hgDAF12 agonist: hgDAF-12 agonism, primary luciferase screen; HEK293 GAL4-hgDAF12 UAS-luciferase reporter, agonist luminescence; normalized to butyrate control; activation, % at 6.8 µM; actives 1.8% (n = 370,000); AID 687014;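 active means activation above a cutoff set at the mean of all screened compounds plus 3 SD, cut at about 10% in these data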;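 further: 0% = DMSO wells and 100% = sodium butyrate wells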
hgDAF12 ag: hgDAF-12 agonism, confirmation assay. shares compounds with hgDAF12 agonist. HEK293 GAL4-hgDAF12 luciferase reporter, agonist mode; percent of butyrate response. activation, % at 6.8 µM. actives 80% (n = 3,300). AID 743050;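 active means mean activation over triplicate wells above the hit cutoff derived from the earlier primary screen, cut at about 11% in these data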;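 further: 0% = DMSO low control and 100% = 2 mM sodium butyrate high control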
LXRb DAF12 ctr: counter-screen for DAF-12 agonists: agonists of human LXR-beta; shares compounds with hgDAF12 agonist; HEK293 Gal4-LXR luciferase reporter, 24 h; activation, % at 6.8 µM; 3,300 tested, under 10 active;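 active means mean activation of the triplicate above a set limit carried over from the primary screen, none filed active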
Starred values were filed as active, the others as inactive.

Results for COc1ccc(OCCN2C(=O)c3ccccc3C2=O)cc1 ?
ssDAF-12 act: -1; DAX1 inh-1: 1; DAX1 inh-2: -1; hcDAF-12 act: -1; hgDAF12 agonist: 3

Results for COc1cc2cc(CN(C(=O)NC3CCCCC3)C3CCCC3)c(=O)[nH]c2cc1OC ?
ssDAF-12 act: -1; DAX1 inh-1: 0; DAX1 inh-2: 0; hcDAF-12 act: 0; hgDAF12 agonist: -3

How did CC1CCC2(CC1)CCN(CCCOC(=O)Nc1ccc3c(c1)OCO3)C2=O (centres undefined) do in these assays?
ssDAF-12 act: -1; DAX1 inh-1: -1; hcDAF-12 act: -1; hgDAF12 agonist: 0

What do the screens show for `COC(=O)[C@]12C[C@H](CC(=O)NCc3ccc(C)o3)C(=O)N(CCC3=CCCCC3)C1=C[C@H](C1CCCC1)O[C@@H]2C`?
ssDAF-12 act: -1; DAX1 inh-1: -1; hcDAF-12 act: -3; hgDAF12 agonist: -1

Results for C[C@H](CO)N1C[C@H](C)[C@H](CN(C)C(=O)Nc2ccc3c(c2)OCO3)OCc2cnnn2CCCC1=O ?
ssDAF-12 act: -1; DAX1 inh-1: -1; hcDAF-12 act: 1; hgDAF12 agonist: 0

What do the screens show for `Cc1cc2sc(NC(=O)c3ccco3)nc2cc1Cl`?
ssDAF-12 act: -1; DAX1 inh-1: 3; DAX1 inh-2: 2; hcDAF-12 act: 4; hgDAF12 agonist: 14*; hgDAF12 ag: 20*; LXRb DAF12 ctr: 1

What do the screens show for `Cc1nn2cc(-c3ccc(-c4ccccc4)cc3)nc2s1`?
ssDAF-12 act: 1; DAX1 inh-1: 2; DAX1 inh-2: 1; hcDAF-12 act: 5.7*; hgDAF12 agonist: 15*; hgDAF12 ag: 16*; LXRb DAF12 ctr: 1

What do the screens show for `CCCCNC(=O)c1cc(-c2ccc(OC)cc2)on1`?
ssDAF-12 act: 0; DAX1 inh-1: 2; DAX1 inh-2: 2; hcDAF-12 act: 1; hgDAF12 agonist: 17*; hgDAF12 ag: 16*; LXRb DAF12 ctr: 1

What do the screens show for `CC(C)(C)n1cnc2cc(NCc3ccc(Br)cc3)ccc21`?
ssDAF-12 act: 0; DAX1 inh-1: 1; DAX1 inh-2: 4.2*; hcDAF-12 act: 3; hgDAF12 agonist: 17*; hgDAF12 ag: 13*; LXRb DAF12 ctr: 1

What do the screens show for `COc1ccc(C=C(C(=O)c2ccccc2)C(=O)c2ccccc2)cc1`?
ssDAF-12 act: -1; DAX1 inh-1: 2; hcDAF-12 act: 1; hgDAF12 agonist: 14*; hgDAF12 ag: 11*; LXRb DAF12 ctr: 0

Results for COc1cc(OC)cc(C(=O)N2CCCc3ccccc32)c1 ?
ssDAF-12 act: -1; DAX1 inh-1: 0; DAX1 inh-2: 1; hcDAF-12 act: 0; hgDAF12 agonist: 0

How did N#CC1CC(c2ccccc2)=NN1c1ccccc1[N+](=O)[O-] (centres undefined) do in these assays?
ssDAF-12 act: 0; DAX1 inh-1: 1; DAX1 inh-2: 1; hcDAF-12 act: 4; hgDAF12 agonist: 16*; hgDAF12 ag: 13*; LXRb DAF12 ctr: 0

Results for Cc1sc(NC(=O)c2ccccc2)c(C#N)c1-c1ccccc1 ?
ssDAF-12 act: 0; DAX1 inh-1: 2; DAX1 inh-2: 2; hcDAF-12 act: 2; hgDAF12 agonist: 16*; hgDAF12 ag: 12*; LXRb DAF12 ctr: 1

How did CCCCCOC(=O)c1[nH]c2c(c1C)C(=O)C(C(=O)OC)C(C)C2 (centres undefined) do in these assays?
ssDAF-12 act: -1; DAX1 inh-1: -1; DAX1 inh-2: -1; hcDAF-12 act: -3; hgDAF12 agonist: 6

How did Cc1cccc(N=Nc2c(C)nn(-c3ccccc3)c2N)c1C do in these assays?
ssDAF-12 act: -1; DAX1 inh-1: 0; DAX1 inh-2: 0; hcDAF-12 act: 1; hgDAF12 agonist: 16*; hgDAF12 ag: 11*; LXRb DAF12 ctr: 0

What do the screens show for `CC(=O)c1cccc(NC(=O)Nc2ccc3c(c2)OCO3)c1`?
ssDAF-12 act: 0; DAX1 inh-1: 2; DAX1 inh-2: 2; hcDAF-12 act: 1; hgDAF12 agonist: 14*; hgDAF12 ag: 14*; LXRb DAF12 ctr: 0

What do the screens show for `Cc1cc(C(=O)N2CCC(CO)(Cc3cccc(C(F)(F)F)c3)CC2)n[nH]1`?
ssDAF-12 act: -1; DAX1 inh-1: 0; DAX1 inh-2: -1; hcDAF-12 act: -1; hgDAF12 agonist: -2

Results for O=C(O)c1ccc(N/N=C/C2=Cc3ccccc3OC2)cc1 ?
ssDAF-12 act: 0; DAX1 inh-1: 4.1*; DAX1 inh-2: 11*; hcDAF-12 act: 3; hgDAF12 agonist: 19*; hgDAF12 ag: 16*; LXRb DAF12 ctr: 0

How did O=C(CSc1ncn(-c2ccccc2)n1)NCc1ccccc1 do in these assays?
ssDAF-12 act: -1; DAX1 inh-1: 0; DAX1 inh-2: 1; hcDAF-12 act: 0; hgDAF12 agonist: 7

What do the screens show for `COC(=O)[C@@]12CCCCC3=C1N(CCC3)C(=O)[C@H]2CC(=O)N1CCCC1`?
ssDAF-12 act: -1; DAX1 inh-1: 1; hcDAF-12 act: -1; hgDAF12 agonist: 1

Results for Cc1ccc(NC(=O)c2scc3c2CCCC3)cc1 ?
ssDAF-12 act: 1; DAX1 inh-1: 3; DAX1 inh-2: 4.6*; hcDAF-12 act: 6.2*; hgDAF12 agonist: 23*; hgDAF12 ag: 15*; LXRb DAF12 ctr: 1

How did O=C(CCc1nc(-c2ccccc2F)no1)NCCc1cccc(F)c1 do in these assays?
ssDAF-12 act: -1; DAX1 inh-1: -1; hcDAF-12 act: -1; hgDAF12 agonist: 3

How did O=C(Nc1ccc(F)c(Cl)c1)c1cc(C2CCCCN2C(=O)C2CC2)on1 (centres undefined) do in these assays?
ssDAF-12 act: -1; DAX1 inh-1: 0; hcDAF-12 act: 0; hgDAF12 agonist: 0

What do the screens show for `O=C(NCCN1CCOCC1)c1cc(-c2ccccc2)on1`?
ssDAF-12 act: 0; DAX1 inh-1: 0; DAX1 inh-2: 2; hcDAF-12 act: 2; hgDAF12 agonist: 24*; hgDAF12 ag: 23*; LXRb DAF12 ctr: 0

What do the screens show for `CS(=O)(=O)c1ccc2nc(NC(=O)Nc3ccccc3F)sc2c1`?
ssDAF-12 act: 0; DAX1 inh-1: 3; DAX1 inh-2: 7.3*; hcDAF-12 act: 2; hgDAF12 agonist: 15*; hgDAF12 ag: 27*; LXRb DAF12 ctr: 1

What do the screens show for `O=C(CNC(=O)c1ccccc1F)OCc1csc(-c2ccccc2)n1`?
ssDAF-12 act: -1; DAX1 inh-1: 2; DAX1 inh-2: 0; hcDAF-12 act: 0; hgDAF12 agonist: 3

From PubChem
